Only some compounds are listed: those with a hit (about 10% of all), similar ones and a draw of the others.
G9a block = blocks human histone lysine methyltransferase G9a; Q96KQ7; 8.8% of 350,000 active; G9a H3K9 monomethylation, AlphaScreen, 2 h; Potency, µM (series often up to 102 µM), hits mostly inhibitors; note: nearly all actives have a fitted effect of over 75% in size
Target sequence (Q96KQ7 913-1193 limits assumed): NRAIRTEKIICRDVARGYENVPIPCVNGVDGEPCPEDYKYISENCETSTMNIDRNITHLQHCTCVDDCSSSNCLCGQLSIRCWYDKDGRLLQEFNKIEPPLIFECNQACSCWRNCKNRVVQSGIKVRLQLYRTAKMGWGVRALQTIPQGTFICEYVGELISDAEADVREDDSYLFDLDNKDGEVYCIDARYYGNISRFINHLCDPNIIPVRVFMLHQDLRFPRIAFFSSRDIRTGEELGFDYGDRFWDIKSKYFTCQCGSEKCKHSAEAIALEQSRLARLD
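Methyltransferase reactions run at room temperature for 2 h (20 nM enzyme, 500 nM biotin-H3K9 peptide, 20 uM SAM) after a 15 min compound preincubation; product detected by AlphaScreen beads and anti-H3K9me1 antibody.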
JMJD2A Tudor = blocks the human JMJD2A Tudor domain; O75164; Potency, µM (series often up to 114 µM), usual class: inhibitors; AlphaScreen JMJD2A-Tudor / H3K4me3 peptide binding; 4.4% of 390,000 active; note: nearly all actives have a fitted effect of over 50% in size
BAZ2B inh = inhibitors of human BAZ2B bromodomain. Q9UIF8. AlphaScreen BAZ2B-H3K14Ac peptide displacement. Potency, µM (doses to about 114 µM), most hits filed as inhibitors. 4.4% of 360,000 active. AID 504333; note: nearly all actives have a fitted effect of over 60% in size
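Protein-peptide AlphaScreen: BAZ2B 50 nM, b-H3K14Ac 50 nM, 1x PBS pH 7.4 + 0.01% Tween-20. Preincubation 30 min RT; cpd 30 min RT (top 110 uM); beads 20 min RT, light-protected.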
Six1-Eya2 inh = inhibitors of human Six1/Eya2 interaction; activity change, % (test concentration not listed); AlphaScreen GST-Six1/His-Eya2 binding, biochemical; hits give low values; 0.56% of 360,000 active; Q15475+O00167; in the data active = activity change below about -65%; inconclusive = mostly about -30% to -63%
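Homogeneous AlphaScreen proximity assay pairing GST-Six1 with His-tagged Eya2 (added as 5X mix: 250 nM and 500 nM) in 50 mM Tris pH 8.0, 300 mM NaCl, 1 mM TCEP. Glutathione donor and nickel acceptor beads; 1 h, 37 °C, dark.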
HP1b chromo inh = inhibitors of HP1-beta chromodomain binding to methylated histone tails | AID 540317 | Potency, µM (top dose mostly 114 µM), actives largely listed as inhibitors | 0.56% of 390,000 active | AlphaScreen HP1-beta / biotin-H3K9me3 peptide binding; note: nearly all actives have a fitted effect of over 70% in size
Target sequence (P83916 whole entry, looked up): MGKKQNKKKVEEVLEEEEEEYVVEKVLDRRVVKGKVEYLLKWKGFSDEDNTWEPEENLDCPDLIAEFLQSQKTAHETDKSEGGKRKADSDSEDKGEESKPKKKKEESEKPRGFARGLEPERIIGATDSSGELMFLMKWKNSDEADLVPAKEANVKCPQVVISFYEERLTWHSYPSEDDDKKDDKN
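HP1-beta protein (50 nM final) preincubated 30 min at room temperature with biotinylated H3(1-18)K9me3 peptide (50 nM) in PBS pH 7.4, 0.01% Tween-20, then compound added for 30 min. AlphaScreen streptavidin donor/nickel chelate acceptor beads (10 ug/mL final), 30 min dark, luminescence read.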
CtBP-E1A blk = CtBP/E1A binding inhibition | AlphaScreen GST-E1A/His-CtBP binding, 1536-well; hits give low values | 0.49% of 340,000 active | activity change, % (test concentration not listed) | AID 651724; in the data active = activity change below about -65%; inconclusive = mostly about -30% to -63%
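GST-E1A and His-tagged CtBP (125 nM each as 5X stock) were preincubated with pin-transferred compound for 2 h at 37 °C in the dark, then glutathione donor and nickel acceptor beads were added for 1 h before AlphaScreen reading.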
Numbers stand for hits; – = inactive; ? = inconclusive; · = not tested or not shown; [ ] = another dose, or the depositor's remark. Unless noted, calls come from the whole dose curve; as a rule, active = well fitted inhibition curve with a large enough effect; inconclusive = small, poorly fitted or top-dose-only effect; inactive = no such curve, though single readings can be large or run the other way.

SMILES	G9a block	JMJD2A Tudor	BAZ2B inh	Six1-Eya2 inh	HP1b chromo inh	CtBP-E1A blk
CCOc1ccc(C2C(C#N)=C(N)N(N(C)C)C3=C2C(=O)CC(C)(C)C3)cc1 (centres undefined)	35.5µM	–	–	–	–	–
O=C(CN1CCN(c2ccc(F)cc2)CC1)Nc1ccccc1[N+](=O)[O-]	–	?	?	–	50µM	–
CN(C)CCn1c2c(c(SCC(=O)Nc3cccc4ccccc34)nc1=O)CCC2	–[0.501 µM]	–	–	–	–	–
O=[N+]([O-])c1ccc(Cl)cc1CN1CCCCCC1	22µM	20µM	?	–	?	–
COc1cccc(CN2CCc3nc(Nc4ccc5c(c4)OCCO5)ncc3C2)c1OC	?	56µM	35µM	·	?	·
CC1(c2ccc([N+](=O)[O-])cc2)NC(=O)N(CC(=O)Nc2ccc(N3CCCCC3)cc2)C1=O (centres undefined)	11µM	?	35µM	–	?	–
CCOC(=O)N1CCN(C(=O)NC2CCCCC2)CC1	–[0.0925 µM]	–	–	–	–	–
O=c1c(=O)n(-c2ccccc2)ccn1Cc1cccc(C(F)(F)F)c1	–	–	–	·	–	·
CN(C)C(CNc1ccc(C(F)(F)F)cc1[N+](=O)[O-])c1ccccc1 (centres undefined)	31.6µM	35.5µM	8.91µM	?	44.7µM	–
O=C(NCC1CCN(Cc2cccc(Cl)c2)CC1)Nc1ccc(Cl)cc1	–	–	–	–	–	·
COC(Cc1n[nH]c(=S)n1-c1ccccc1)OC	–	17.8µM	–	–	–	–
CSc1ccccc1NC(=O)c1ccc([N+](=O)[O-])cc1	31.6µM	–	?	–	?	–
CC1C/C(=N/Nc2ccc([N+](=O)[O-])cc2[N+](=O)[O-])CC(C)(C)C1 (centres undefined)	10µM	5.6µM	10µM	?	8.9µM	–
Cc1cc(C)c2cc(CN(CCN3CCCC3)C(=O)Nc3ccc(F)cc3)c(=O)[nH]c2c1	?	–	–	–	–	–
Cc1ccc(C(=O)N2CCN(Cc3ccccc3)CC2)o1	–	–	–	–	–	–
Cn1c(-c2ccccc2)cc(=O)cc1-c1ccccc1	·	·	·	–	·	–
CCOc1cccc(/C=C2/NC(=O)N(CC(=O)Nc3cccc(C)c3)C2=O)c1O	–	–	–	–	–	–
COc1cccc(C2Nc3c(F)cc(Br)cc3C3C=CCC32)c1OC (centres undefined)	–	–	–	–	–	–
CNC(=O)c1c(O)c2cccc3c2n(c1=O)CCC3	·	?	–	–	–	–
CC(=O)OCC1=C(C(=O)O)N2C(=O)C(NC(=O)c3ccc(F)cc3)C2SC1 (centres undefined)	–	–	?	–	–	·
Oc1ccccc1CNc1ccc2c(c1)OCCO2	?	–	?	–	–	–
COc1ccc(OC)c(NC(=O)C2CCN(S(=O)(=O)c3ccc4c(c3)OCCO4)CC2)c1	50µM	–	–	–	–	–
Cc1cc(=O)[nH]c(N/N=C/c2ccc(-c3ccc([N+](=O)[O-])cc3)o2)n1	–	–	–	-71	–	-74
COc1ccccc1NCC(=O)N/N=C/c1c(O)ccc2ccccc12	–[0.501 µM]	–	–	–	–	–
Nc1nnnn1/N=C/c1ccccc1OCc1ccc(Cl)cc1	–	–	–	–	–	–
SMILES	G9a block	JMJD2A Tudor	BAZ2B inh	Six1-Eya2 inh	HP1b chromo inh	CtBP-E1A blk
O=C(CCCC(=O)N/N=C\c1ccccn1)N/N=C\c1ccccn1	?	–	?	–	–	–
Clc1ccccc1OCCCCN1CCNCC1	·	3.16µM	28.2µM	–	?	–
O=C(OCC(O)C1OC(c2ccccc2)OC(COC(=O)c2ccccc2)C1O)c1ccccc1 (centres undefined)	·	·	·	–	·	–
Cc1ccc(C(=O)CSc2nc(C)cc(=O)[nH]2)cc1	50µM	–	–	–	–	–
CC(C)NC(=S)N/N=C/c1cc(Br)ccc1O	–	50.1µM	17.8µM	-82.4	?	-89.2
CCC(=O)Nc1sc2c(c1C(N)=O)CCC2	–	–	–	–	–	–
CCOC(=O)C1(Cc2cccc(Cl)c2)CCCN(C(=O)c2cnn(CC)c2)C1 (centres undefined)	25µM	–	–	–	–	–
N#CCCn1c(=O)c(-c2ccc(Cl)cc2)nc2cnc(OCc3ccccc3)nc21	–[12.7 µM]	·	·	·	·	·
Cc1cc2cc(CNC(=S)NC3CCCCC3)ccc2n1C	–	–	·	–	–	·
CSc1cc2c(s1)c1cnn(Cc3ccccc3F)c(=O)c1n2C	·	–	·	·	·	·
COc1ccc(OC)c(C(=O)COC(=O)c2[nH]c(C)c(C(C)=O)c2C)c1	–	–	–	–	–	–
O=c1[nH]nc(-c2ccc[nH]2)[nH]1	·	·	·	–	·	–
Cc1cccc(-c2nc(CNC(=O)c3ccco3)cs2)c1	50.1µM	–	–	–	–	–
CCc1cc2c(nc1CC)CCN(CC/C(C)=N/O[C@@H](C)c1cc(-c3c(C)cc(C)cc3C)no1)C2	35.5µM	·	?	·	·	·
Cc1ccc2nc(NC(=O)COC(=O)c3ccc(Br)o3)sc2c1	?	45µM	–	–	–	–
Cc1ccccc1C(=O)NNC(=S)NC(=O)c1cccnc1	6.3µM	–	–	–	–	·
CN1Cc2c(N3CCOCC3)nc3sc(C(=O)c4ccc(Br)cc4)c(N)c3c2CC1(C)C	45µM	45µM	35µM	–	?	–
O=C(Nc1nnc(-c2ccco2)s1)C1CC1	50µM	?	?	–	–	–
Cc1ccc(Cn2c(C(C)Nc3nc(-c4ccc(C)cc4)cs3)nc3cc(Cl)c(Cl)cc32)cc1 (centres undefined)	28µM	?	40µM	–	45µM	–
Cc1ccc(NC(=O)/C=C\C(=O)O)c([N+](=O)[O-])c1	40µM	–	–	–	–	–
CC(C)Nc1nc(NC(C)C)nc(Nn2cnnc2)n1	–	–	–	–	–	–
Cc1ccc(C(C)C)cc1OCC(=O)NCCCn1ccnc1	·	–	·	–	–	–
O=C1NN(c2ccccc2)C(=O)/C1=C\c1ccc(-c2cc([N+](=O)[O-])ccc2O)o1	·	50µM	32µM	–	45µM	–
CC(C)Oc1ccc(CCc2n[nH]c(=S)n2-c2ccccc2)cc1	2.51µM	–	–	–	–	–
O=C(CCc1nc2ccccc2s1)Nc1ccccc1	–	–	–	–	–	–
COCCn1c(=O)c(-c2ccc(OC)cc2)nc2cnc(Oc3ccccc3)nc21	–[12.7 µM]	·	·	·	·	·
COCC(C)n1c(C)cc(C(=O)CSc2nnnn2C2CCCC2)c1C (centres undefined)	–[12.7 µM]	–	–	–	–	·
COCCNC(=S)N/N=C(\C)CCc1ccc2c(c1)OCO2	50.1µM	–	–	–	–	–
COc1cc(/C=N/NC(=O)Cc2ccccc2)cc([N+](=O)[O-])c1O	·	–	–	–	–	·
Cc1ccc(N2CCn3c2nc2c3c(=O)n(CCCc3ccccc3)c(=O)n2C)cc1	?	?	?	·	–	·

Screening data as filed in PubChem.
